An excerpt weighted towards active compounds, which were near 4.6% of everything screened.
HSF1 activator = HSF-1 activators, primary screen, NIH3T3-HGL cells, MG132 stress, luminescence, single point; activation, % at 9 µM; NIH3T3-HGL HSF-1 luciferase reporter, 8 h; 100% = twice DMSO control signal; 300,000 compounds, 1.7% hits;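 active = mean replicate activation of at least 50% with a set share of replicates each reaching 50%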;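 also: 0% = median of the neutral control wells and 100% = twice that signal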
AHR activator = AHR activators, primary screen, cell-based, luminescence, luciferase reporter, human; Aryl hydrocarbon receptor (Homo sapiens), P35869; AHR-responsive luciferase reporter cells; activation, % at 5 µM; 320,000 compounds, 2.5% hits; in the data active = activation above about 47%;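 also: 0% = vehicle wells and 100% = reference agonist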
Target sequence (P35869 whole entry, looked up): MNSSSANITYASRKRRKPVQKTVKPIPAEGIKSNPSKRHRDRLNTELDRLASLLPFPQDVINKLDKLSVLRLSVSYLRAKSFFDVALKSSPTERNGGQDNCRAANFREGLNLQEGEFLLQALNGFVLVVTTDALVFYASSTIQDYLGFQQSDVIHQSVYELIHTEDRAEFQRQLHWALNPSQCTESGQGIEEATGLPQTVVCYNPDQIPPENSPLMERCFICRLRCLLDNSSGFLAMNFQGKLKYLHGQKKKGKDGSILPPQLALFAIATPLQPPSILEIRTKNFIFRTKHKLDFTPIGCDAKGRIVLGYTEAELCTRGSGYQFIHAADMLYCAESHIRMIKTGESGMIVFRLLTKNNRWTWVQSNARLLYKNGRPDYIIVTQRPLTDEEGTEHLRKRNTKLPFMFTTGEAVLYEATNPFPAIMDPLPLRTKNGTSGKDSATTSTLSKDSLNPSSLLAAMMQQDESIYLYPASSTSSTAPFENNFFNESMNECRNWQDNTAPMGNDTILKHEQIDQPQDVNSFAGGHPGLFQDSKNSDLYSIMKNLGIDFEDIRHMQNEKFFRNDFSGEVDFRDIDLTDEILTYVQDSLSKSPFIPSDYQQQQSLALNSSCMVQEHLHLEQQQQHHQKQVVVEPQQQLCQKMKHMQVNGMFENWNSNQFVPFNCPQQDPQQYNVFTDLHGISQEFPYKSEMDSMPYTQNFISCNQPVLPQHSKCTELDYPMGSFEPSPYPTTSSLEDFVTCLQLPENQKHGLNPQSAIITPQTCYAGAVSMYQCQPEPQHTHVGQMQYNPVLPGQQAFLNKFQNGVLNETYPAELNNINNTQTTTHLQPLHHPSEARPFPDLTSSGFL
HSF1 inhib = HSF1 inhibitors in luciferase reporter cells, primary screen, cell-based, NIH3T3, luminescence. NIH3T3-HGL HSE-luciferase, MG132-induced, luminescence 8 h; active compounds read low. activity change, negative = inhibition, % at 7.5 µM (by protocol). 300,000 compounds, 0.77% hits;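 active = more than half of replicate wells show activity change below -50%, luminescence cut by over half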;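 also: luciferase reports HSF-1 transcriptional activity via heat shock element; 0% = median of DMSO wells and -100% = zero luminescence signal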
FXN GAA850 act = FXN promoter activators, primary screen, cell-based, luciferase luminescence, HEK293 lucGAA850. HEK293 lucGAA850 FXN promoter luciferase reporter, 24 h; percent of 10 µM SAHA response. activation, % at 6 µM. 360,000 compounds, 0.56% hits. AID 540364, 2011;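 active = activation above the average of all compounds screened plus 3 SD, cutoff fixed separately per campaign, cut at about 7.5% in these data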;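 also: 0% = DMSO wells and 100% = 10 µM SAHA wells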
Starred values were filed as active, the others as inactive; . = no result given.

SMILES	HSF1 activator	AHR activator	HSF1 inhib	FXN GAA850 act
COc1ccc2nc(NC(=O)CN3CCOCC3)sc2c1	-91	5	-89*	0
CN(C)c1ccc(NC(=O)Nc2csc3ccccc23)cc1	-48	72*	-39	2
Cc1cccc(C)c1NC(=O)c1cccnc1	-76	1	-67*	1
C/C(=N/NC(=O)CNC(=O)c1ccccn1)c1ccc([N+](=O)[O-])cc1	-85	13	-81*	0
CSCCC(NC(=O)c1ccccc1Cl)C(=O)N1CCCCCCC1 (configuration not stated)	.	-2	.	2
CCOC(=O)CN1CC23C=CC(O2)C(C(=O)Nc2ccc(OCC)cc2)C3C1=O (configuration not stated)	8	-2	2	1
Cn1c(COc2ccccc2)nc2ccccc21	14	-5	14	5
Cc1cc(C(=O)N/N=C/c2ccc3c(c2)OCO3)c(C)n1-c1ccc(F)cc1	-6	7	-3	2
O=C(NCc1ccccc1)C1CCCN(S(=O)(=O)c2cccc3nsnc23)C1 (configuration not stated)	-78	3	-72*	2
COc1cc(OC)cc(C(=O)NCCCNC(=O)c2cccnc2)c1	-10	9	-3	1
COc1ccccc1NC(=O)c1c[nH]c2ccccc12	46	61*	1	1
O=C(c1cc2cc(F)ccc2[nH]1)N1CCCC(Nc2ccc(F)cc2)C1 (configuration not stated)	18	63*	3	1
CCN1CCN(c2ccc(S(=O)(=O)N3CCCCC3)cc2NC(=O)c2cccc(C)c2)CC1	-9	-2	2	1
O=C(Nc1cccc(NC(=O)c2cccs2)c1)c1ccc([N+](=O)[O-])o1	78*	2	60	0
O=C(OCn1ncc(Br)c(Br)c1=O)c1ccccc1Cl	-74	12	-74*	-14
O=C1Nc2ccccc2/C1=C/c1cnc(-c2ccccc2)[nH]1	64*	73*	35	6
Cc1ccc(NC(=O)Cc2ncon2)cc1Cl	1	-1	2	2
Cc1ccc(-c2cc(C(=O)Nc3cccnc3)c3ccccc3n2)o1	52*	11	34	0
O=C(/C=C(/c1ccc(Cl)cc1)n1cncn1)c1ccccc1	16	64*	14	3
COc1ccc(C2=NOC(CN3C(=O)c4ccccc4S3(=O)=O)C2)cc1 (configuration not stated)	72*	2	40	4
CC(=O)Nc1c(C(=O)C2CC2)oc2ccccc12	1	4	-7	-2
CC(C)OC(=O)/C(=C\c1ccc2c(c1)c1ccccc1n2C)NC(=O)c1ccccc1	4	75*	9	3
Cc1cc(C)c(-c2cc(NC(=O)CSc3n[nH]c(N)n3)n(-c3ccccc3)n2)cc1C	3	56*	5	2
COc1cc(-c2nc(-c3ccccc3)c(-c3cccs3)[nH]2)cc(OC)c1O	4	5	2	-4
O=C1[C@H]2[C@@H](c3ccc(Cl)cc3)N3C(=O)N(c4cccc(F)c4)C(=O)[C@@]3(Cc3ccc(Cl)cc3)[C@H]2C(=O)N1C1CCCCC1	20	2	1	0
SMILES	HSF1 activator	AHR activator	HSF1 inhib	FXN GAA850 act
COc1ccccc1-c1nnc2n1N=C(C(C)(C)C)CS2	9	-1	-2	1
CC[n+]1c(/C=C/Nc2ccccc2)oc2ccccc21	-59	109*	-45	0
CCOC(=O)/C=C(C)\C=C\c1c[nH]c2ccccc12	-1	53*	-3	0
Cn1c(O)c(C2=c3ccccc3=NC2=O)sc1=Nc1ccc(Cl)cc1	15	56*	-5	3
Cc1cc(-n2c(C)cc(C(=O)CSc3nnnn3-c3ccc(Cl)cc3)c2C)no1	3	8	1	2
O=C(c1cn(-c2ccccc2)nc1-c1cccnc1)N1CCN(S(=O)(=O)c2cccc(F)c2)CC1	.	2	.	2
COc1ccc(-c2cc(C(=O)NC(C)c3ccccn3)c3ccccc3n2)cc1OC (configuration not stated)	.	7	.	0
CCOc1nc(Nc2ccc(OC)cc2)nc(OCC)n1	20	13	2	3
Cc1nc(SCC(=O)Nc2cccc(Cl)c2)n[nH]1	4	1	-7	-4
C=CCN=c1scc(-c2ccccc2)n1/N=C/c1ccccn1	52*	35	38	-5
Cc1cc2ccccc2c(=O)n1CC(=O)NCC(=O)N1CCCC1	-21	2	5	0
CC1Oc2ccccc2OC1(O)c1ccc2ccccc2n1 (configuration not stated)	3	51*	-5	0
O=C(COc1ccccc1[N+](=O)[O-])NNC(=O)Nc1cccc2ccccc12	7	38	6	2
CCc1cc2c(=O)c(-c3ccc4c(c3)OCCO4)coc2cc1OS(C)(=O)=O	56*	5	28	4
Cc1nonc1OC(C)CNc1ccc([N+](=O)[O-])cc1 (configuration not stated)	-9	-1	7	2
COC1C=CC=C(C)C(=O)NC2=CC(=O)C(N)=C(CC(C)CC(OC)C(O)C(C)C=C(C)C1OC(N)=O)C2=O (configuration not stated)	69*	.	69*	-10
Cc1ccc(SCC(=O)N/N=C/c2ccco2)cc1	59*	2	16	2
Oc1c(C=Nc2ccccc2Cl)[nH]c2ccccc12	-46	57*	-33	3
C[C@@H]1C=C[C@](Cc2ccccc2)(C(=O)O)N1C(=O)c1ccccc1	9	-3	-3	1
COc1cc(C(O)c2nc(-c3ccccc3OC)cs2)ccc1F (configuration not stated)	.	.	.	1
COc1ccc(/C=N/NC(=S)N[C@H]2CC3CCC2C3)cc1 (some centres not stated)	40	12	17	2
COc1ccc(C2c3c(ncn(Cc4ccco4)c3=N)Oc3ccc4ccccc4c32)cc1 (configuration not stated)	69*	32	18	-1
C(=N\Nc1ccccn1)/c1ccc2c(c1)OCCO2	61*	18	27	4
C=C(C)CNC(=S)N/N=C(\C)c1ccc(OC)cc1	7	47	3	1
CCOC(=O)/C(=C/c1ccc(OC(F)F)cc1)C1=Nn2c(nnc2-c2ccc(Cl)cc2)SC1	.	.	.	4
SMILES	HSF1 activator	AHR activator	HSF1 inhib	FXN GAA850 act
N#Cc1cc2ccccc2nc1SCC(=O)Nc1ccccc1N1CCOCC1	71*	3	24	1
Cc1onc(C(=O)Nc2ccccc2C(F)(F)F)c1[N+](=O)[O-]	-9	-1	-1	0
CCOc1ccc(NCC(=O)c2ccc(C)cc2)cc1	-60	-2	-54*	2
Cc1ccc(NCC(=O)N/N=C/c2ccncc2)cc1	0	64*	-3	0
COn1c(-c2ccc(Cl)cc2)nc2ccc(Cl)cc21	111*	30	84	5
Cc1cc(C)n(CCC(=O)N/N=C/c2c(O)ccc3ccccc23)n1	20	62*	-1	-6
Cc1cc(=O)oc2cc(OCC(=O)Nc3ccccc3C(N)=O)c(Cl)cc12	15	2	5	0
Cc1nnc2n(c1=O)N=C(c1ccc(Cl)cc1)CS2	16	79*	12	5
